Results published in the supplement of paper PMC13380429.

What follows are molecules tested on Vero E6 infected with SARS-CoV-2 (assay: SARS-CoV-2 infection rate relative to infected DMSO; higher = more infection, active = 60 or less). Conditions: 24 h.

| SMILES | SARS-CoV-2 infection rate |
| --- | --- |
| C[C@@H]1CCCN1CCc1cc2cc(-c3ccc(C#N)cc3)ccc2o1 (10 µM) | 80.5% (inactive) |
| [O-][n+]1ccccc1[S-].[O-][n+]1ccccc1[S-].[Zn+2] [pyrithione-zinc] (10 µM) | 91.5% (inactive) |
| O=C1NCCc2[nH]c(-c3ccncc3)cc21 (0.833333 µM) | 106% (inactive) |
| CC(CCc1ccc(O)cc1)NCC(O)c1ccc(O)cc1 (stereo not given) [ractopamine] (10 µM) | 111% (inactive) |
| CN1C(=O)OC(C)(C)C1=O [trimethadione] (10 µM) | 106% (inactive) |
| Cn1nnc2c(C(N)=O)ncn2c1=O [temozolomide] (10 µM) | 114% (inactive) |
| CCCCCCCCc1ccc(-c2ccc(C(=O)O)cc2)cc1 (10 µM) | 96% (inactive) |
| Clc1ccccc1C(c1ccccc1)(c1ccccc1)n1ccnc1 [clotrimazole] (10 µM) | 78.5% (inactive) |
| CN(C)[C@@H]1C(O)=C(C(N)=O)C(=O)[C@@]2(O)C(O)=C3C(=O)c4c(O)ccc(Cl)c4[C@@](C)(O)[C@H]3C[C@@H]12 (10 µM) | 102% (inactive) |
| CSCC[C@H](NC(=O)[C@H](CC(C)C)NC(=O)[C@@H](Cc1c[nH]c2ccccc12)NC(=O)[C@H](Cc1ccccc1)N(C)C(=O)[C@@H](Cc1c[nH]c2ccccc12)NC(=O)[C@@H](N)CCCNC(=N)N)C(N)=O [antagonist-g] (10 µM) | 114% (inactive) |
